{"source": "paper PMC4336329", "about": "(PLoS ONE, 2015)", "note": "About 14,000 (4.5%) of roughly 310,000 compounds showed an effect of 50% or more. The effect is printed as a negative number. Shown is part of a subset that was picked to be rich in strong results.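 Note: peak tail current of the secondary pulse compared with the same well before compound.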", "data": [{"target": "human ether-à-go-go-related gene (hERG) potassium channel (human, UniProt Q12809)", "sequence (Q12809 whole entry, looked up)": "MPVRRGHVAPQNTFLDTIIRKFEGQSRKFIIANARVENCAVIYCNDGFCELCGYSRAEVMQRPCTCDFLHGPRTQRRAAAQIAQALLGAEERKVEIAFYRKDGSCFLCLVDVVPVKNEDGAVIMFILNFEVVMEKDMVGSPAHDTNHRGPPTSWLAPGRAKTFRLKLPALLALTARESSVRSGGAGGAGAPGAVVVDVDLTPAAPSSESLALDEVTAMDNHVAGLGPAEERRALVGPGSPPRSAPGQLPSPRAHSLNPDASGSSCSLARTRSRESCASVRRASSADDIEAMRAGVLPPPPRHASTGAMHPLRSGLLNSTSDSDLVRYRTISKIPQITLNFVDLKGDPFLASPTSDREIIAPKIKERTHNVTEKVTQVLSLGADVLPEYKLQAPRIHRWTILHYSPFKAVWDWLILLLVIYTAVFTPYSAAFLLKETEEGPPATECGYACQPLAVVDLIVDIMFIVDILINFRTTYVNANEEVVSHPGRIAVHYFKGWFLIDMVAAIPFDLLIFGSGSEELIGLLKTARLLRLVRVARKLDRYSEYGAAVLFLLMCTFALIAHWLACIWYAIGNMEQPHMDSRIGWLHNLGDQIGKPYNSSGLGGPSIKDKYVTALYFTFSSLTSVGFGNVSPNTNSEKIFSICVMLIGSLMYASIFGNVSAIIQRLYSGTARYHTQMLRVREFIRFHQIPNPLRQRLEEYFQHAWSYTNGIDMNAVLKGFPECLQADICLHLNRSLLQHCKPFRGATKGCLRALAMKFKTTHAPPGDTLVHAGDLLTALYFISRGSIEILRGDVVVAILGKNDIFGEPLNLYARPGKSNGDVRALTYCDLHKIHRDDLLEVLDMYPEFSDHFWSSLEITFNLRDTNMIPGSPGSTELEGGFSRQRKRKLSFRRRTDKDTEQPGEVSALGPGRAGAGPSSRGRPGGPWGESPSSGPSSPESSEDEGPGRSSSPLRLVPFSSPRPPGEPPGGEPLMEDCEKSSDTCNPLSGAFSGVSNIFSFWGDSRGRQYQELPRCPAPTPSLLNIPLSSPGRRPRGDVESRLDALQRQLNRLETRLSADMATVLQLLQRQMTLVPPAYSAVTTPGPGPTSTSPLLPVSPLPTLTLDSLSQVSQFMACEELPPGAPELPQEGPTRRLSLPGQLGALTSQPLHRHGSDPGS", "experiment": "primary screen, population patch clamp on CHO cells stably expressing hERG; higher = less effect of the substance", "units": {"hERG current change (%, negative = inhibition) at 10uM": "%"}, "values": [{"compound": "Cc1ccc(NC(=O)c2ccccc2Br)cc1S(=O)(=O)N(C)C", "hERG current change (%, negative = inhibition) at 10uM": -1.84}, {"compound": "COc1ccc(C(=O)Nc2ccc(NC(C)=O)cc2)cc1S(=O)(=O)N(C)Cc1ccccc1", "hERG current change (%, negative = inhibition) at 10uM": 10.3}, {"compound": "CCOc1cccc(CN(CC)CC2CCCN(CCc3cccc(OC)c3)C2)c1O", "note": "(centres unmarked)", "hERG current change (%, negative = inhibition) at 10uM": -66.7}, {"compound": "Cc1ccc(OCCCCN2CCCCC2)c(C)c1", "hERG current change (%, negative = inhibition) at 10uM": -24.6}, {"compound": "Cc1oc(-c2ccccc2F)nc1CN1CCC(C(=O)NC2CCCc3ccccc32)CC1", "note": "(centres unmarked)", "hERG current change (%, negative = inhibition) at 10uM": -63.9}, {"compound": "Cc1cccc(N2CCN(C(=O)C3CCC(=O)N(C4CC4)C3)CC2)c1C", "note": "(centres unmarked)", "hERG current change (%, negative = inhibition) at 10uM": 0.967}, {"compound": "CC1(C)C/C(=N\\NC(=S)Nc2ccccc2F)c2cc(O)ccc2O1", "hERG current change (%, negative = inhibition) at 10uM": -18.8}, {"compound": "CC(=O)Nc1ccc(S(=O)(=O)NC(CC(=O)N2CCC3(CC2)OCCO3)C(C)C)cc1", "note": "(centres unmarked)", "hERG current change (%, negative = inhibition) at 10uM": 18.9}, {"compound": "CSc1ccccc1C(=O)C1CCCN(Cc2c(C)n(C)n(-c3ccccc3)c2=O)C1", "note": "(centres unmarked)", "hERG current change (%, negative = inhibition) at 10uM": -16.2}, {"compound": "COc1ccc2c(c1)cc(C(=O)O)n2C", "hERG current change (%, negative = inhibition) at 10uM": -6.02}, {"compound": "Br.Cc1ccc(Nc2nc(-c3c(C)nc4ccccn34)cs2)cc1", "hERG current change (%, negative = inhibition) at 10uM": -62.7}, {"compound": "C=C(C)C(=O)N1CC2(CC(c3cccc(NC(=O)/C(C)=C\\C)c3)=NO2)C[C@H]1C(N)=O", "note": "(some centres unmarked)", "hERG current change (%, negative = inhibition) at 10uM": 2.26}, {"compound": "Cc1ccc(CCNC(=O)C(C)n2nc(C)c3c(C)n(-c4ccccc4)nc3c2=O)cc1", "note": "(centres unmarked)", "hERG current change (%, negative = inhibition) at 10uM": -36.3}, {"compound": "CC(C)N1CCN(Cc2nc(-c3ccccc3)cs2)CC1CCO", "note": "(centres unmarked)", "hERG current change (%, negative = inhibition) at 10uM": -47.7}, {"compound": "O=C(CCN1CCN(c2ccc([N+](=O)[O-])cc2)CC1)c1ccc(Cl)cc1", "hERG current change (%, negative = inhibition) at 10uM": -72.4}, {"compound": "COP(=O)(CC(=O)O)c1ccccc1", "note": "(centres unmarked)", "hERG current change (%, negative = inhibition) at 10uM": -5.99}, {"compound": "O=C(c1cccc(Cl)c1)N1CCN(C(=O)c2ccco2)CC1", "hERG current change (%, negative = inhibition) at 10uM": -8.43}, {"compound": "Cc1ccc(S(=O)(=O)N(Cc2cccnc2)Cc2cc3ccccc3[nH]c2=O)cc1", "hERG current change (%, negative = inhibition) at 10uM": -19.5}, {"compound": "COc1ccc(N2CCN(CCNC(=O)CCNS(=O)(=O)c3cccs3)CC2)cc1", "hERG current change (%, negative = inhibition) at 10uM": -24.7}, {"compound": "CCn1c(SCC(=O)Nc2nnc(C)s2)nnc1-c1ccco1", "hERG current change (%, negative = inhibition) at 10uM": -5.98}, {"compound": "CCCCn1cnc2sc3c(c2c1=N)CCCC3", "hERG current change (%, negative = inhibition) at 10uM": -52.1}, {"compound": "COc1ccc(C(=O)C2CCCN(Cc3cc(Cl)ccc3O)C2)c(OC)c1", "note": "(centres unmarked)", "hERG current change (%, negative = inhibition) at 10uM": -26.8}, {"compound": "COc1cc(/C=N/Nc2nc(=O)[nH]nc2C)cc(OC)c1O", "hERG current change (%, negative = inhibition) at 10uM": 11.7}, {"compound": "O=C(COC(=O)c1ccccn1)Nc1ncc(C(F)(F)F)cc1Cl", "hERG current change (%, negative = inhibition) at 10uM": -11.7}, {"compound": "COc1cccc2cc(C(=O)NCc3ccccc3Cl)c(=O)oc12", "hERG current change (%, negative = inhibition) at 10uM": 6.78}, {"compound": "COc1ccc(N2CC(C(=O)OCC(=O)c3ccccc3)CC2=O)cc1", "note": "(centres unmarked)", "hERG current change (%, negative = inhibition) at 10uM": -9.34}]}]}
